SARS PLpro yeast – SARS-CoV PLP inhibition in yeast. S. cerevisiae expressing SARS-CoV PLpro, growth rescue. Potency, µM (top dose mostly 32.9 µM), hits mostly activators. 0.19% of 330,000 active. AID 485353; calls by dose curve; note: nearly all actives have a fitted effect of over 55% in size
Pf growth 96h – inhibits malaria parasite growth, 96 h | P. falciparum luciferase reporter growth, 96 h | Potency, µM (series often up to 28.7 µM), hits mostly inhibitors | 6.9% of 320,000 active | AID 504834
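Two-generation exposure (96 h) targets delayed-death phenotype. Reporter parasites carrying integrated firefly luciferase, in red cells at 2% hematocrit and 0.05% parasitemia final, kept at 37 C, 5% CO2; luminescence loss indicates inhibition.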
RE007 growth inh – less growth of the S. pombe RE007 Vpr strain; S. pombe RE007 Vpr strain, BacTiter-Glo ATP luminescence, 24 h; Potency, µM (series often up to 92.2 µM), usual class: inhibitors; 0.21% of 360,000 active; active = well fitted falling curve with a large enough effect; inconclusive = small, poorly fitted or top-dose-only effect; inactive = no such curve, though single readings can be large or run the other way; note: nearly all actives have a fitted effect of over 50% in size
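Fission yeast RE007 carrying one integrated HIV-1 vpr copy, seeded at OD 0.01 in PMG+AL medium with 23 nL pinned compound. Grown 24 h at 30 degrees; viability read by BacTiter-Glo luminescence after 5 min.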
NS1 function inh – influenza NS1 inhibition. Potency, µM (doses to about 46.1 µM). 0.4% of 270,000 active; calls by dose curve; note: actives are rising curves; nearly all actives have a fitted effect of over 50% in size
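OD600 was taken as the measure of yeast growth restored by compound in an NS1-expressing S. cerevisiae strain. Cells had been washed out of glucose medium and diluted 1:100 into galactose -URA medium, pH 6.0.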
Pf growth 48h – P. falciparum growth inhibition at 48 hours (one generation). P. falciparum luciferase growth in erythrocytes, 48 h. Potency, µM (titrated, usually from 28.7 µM), actives largely listed as inhibitors. 5.9% of 310,000 active
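Growth was read as firefly luciferase luminescence after a 48 h, 37 C, 5% CO2 exposure of compounds to reporter-bearing P. falciparum cultures (0.1% parasitemia, 2% hematocrit final) in Albumax-supplemented RPMI 1640.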
Numbers stand for hits; – = inactive; ? = inconclusive; · = no result shown. Sampled rows, rich in hits. Any-hit rate of the full collection: about 9.5%. Unless noted, calls come from the whole dose curve; as a rule, active = well fitted inhibition curve with a large enough effect; inconclusive = small, poorly fitted or top-dose-only effect, or another doubt; inactive = no such curve, though single readings can be large or run the other way.

SMILES	SARS PLpro yeast	Pf growth 96h	RE007 growth inh	NS1 function inh	Pf growth 48h
O=C(COc1ccccc1)Nc1ccc(N2CCN(C(=O)c3ccco3)CC2)cc1	–	?	–	·	?
CNS(=O)(=O)c1cccc(C(=O)OCC(=O)c2cc(C)n(-c3ccc4c(c3)OCO4)c2C)c1	–	5.2µM	–	?	·
O=C(CSc1nnc(NC(=O)C2CC(=O)N(c3ccccc3)C2)s1)NCc1ccco1 (configuration not stated)	–	?	–	–	–
CCN(CC)C(=O)CSc1nnc([C@@H](N)C(C)C)o1	–	–	–	–	–
COc1ccc(NC(=S)NC(NC(=O)C(C)C)C(Cl)(Cl)Cl)c([N+](=O)[O-])c1 (configuration not stated)	–	–	–	–	2.62µM
C=CCN(CC=C)Cc1nc(N)nc(Nc2ccccc2C)n1	–	9.3µM	–	·	?
COc1ccc(C2(CNC(=O)c3ccccc3[N+](=O)[O-])CCOCC2)cc1	–	–	–	?	–
CC1CCCCC1NC(=O)CN1C(=O)NC(Cc2ccccc2)(Cc2ccccc2)C1=O (configuration not stated)	–	·	–	–	–
CCOC(=O)C1=C(C)NC(=O)NC1c1ccc(OC(=O)c2ccco2)cc1 (configuration not stated)	–	7.4µM	–	–	–
C[C@@H]1CN([C@@H](C)CO)S(=O)(=O)c2ccc(Br)cc2O[C@H]1CN(C)Cc1ccc(-c2ccccc2)cc1	·	·	–	·	·
COc1cc(/C=C2/C(=O)NN(c3cccc(C)c3)C2=O)cc([N+](=O)[O-])c1O	–	–	–	–	–
CCON=O	·	2.69µM	·	·	–
Cc1ccc(S(=O)(=O)N2CCN(C(=O)COC(=O)c3ccc(Cl)c(S(N)(=O)=O)c3)CC2)c(C)c1	·	·	–	·	·
Clc1ccc(CO/N=C(\Cn2ccnc2)c2ccc(Cl)cc2Cl)c(Cl)c1	·	1.9µM	·	·	4.3µM
CCCCCCCNC(=O)C1(CC2CC(c3cccc(Br)c3)=NO2)CCN(C(=O)C2CCCC2)CC1 (configuration not stated)	–	9.28µM	–	·	5.22µM
Cc1ccc(-c2nnc3n2N=C(c2ccccc2Br)CS3)cc1	–	–	–	–	12µM
C/C=C(\C)CN1CCC(Oc2ccc(C(=O)NCc3ccccn3)cc2)CC1	·	–	–	–	–
CC(C)(C)C(=O)OCc1nc(-c2ccc(F)cc2)cs1	–	–	–	–	–
CCCN1CCN(CCCNC(=O)Cn2nc(C)n3c(cc4cc(F)ccc43)c2=O)CC1	–	–	–	–	–
NNC(=O)[C@@H]1C[C@@H]1c1ccccc1	–	?	–	–	–
COc1ccc(C)cc1NC(=O)c1ccoc1C	–	·	–	–	–
COc1ccc(/C=N/NC(=O)COc2ccccc2-c2ccccc2)cc1	–	?	–	–	?
Cc1ccc(S(=O)(=O)N2CCN(C(=O)c3cc(S(=O)(=O)N(C)C)ccc3N3CCCC3)CC2)c(C)c1	–	5.2µM	–	·	2.9µM
N=c1c2c(n(Cc3ccc([N+](=O)[O-])cc3)c3c1CCC3)CCCC2	–	10µM	–	·	?
COc1ccc(C2=NOC(C(=O)Nc3ccc(C(C)=O)cc3)C2)cc1OC (configuration not stated)	–	–	–	–	–
SMILES	SARS PLpro yeast	Pf growth 96h	RE007 growth inh	NS1 function inh	Pf growth 48h
COc1cc(NC(=O)Nc2ccccc2OC)c(OC)cc1NC(=O)CN1CCCCC1	–	–	–	–	6.6µM
CCS(=O)(=O)c1ccc2oc(Nc3cccc(OC)c3)nc2c1	–	–	–	·	–
C=CCn1cc(C(=O)NCC2CCCO2)c(=O)c2cc(S(=O)(=O)N3CCCCCC3)ccc21 (configuration not stated)	–	–	–	–	11.7µM
Nc1ccc2nc(-c3cc(Cl)c(N)c(Cl)c3)[nH]c2c1	–	?	–	?	2.94µM
COc1cccc(NC(=O)CN(C)C(=O)c2ccc(COc3ccccc3)o2)c1	–	15µM	–	·	15µM
CCOc1ccc(S(=O)(=O)n2cc(-c3ccc(F)cc3)c(N)n2)cc1	–	9.3µM	–	–	·
COc1ccc(N2CCN(CC(=O)N3c4ccccc4CC3C)CC2)cc1 (configuration not stated)	–	–	–	–	–
C=CCn1c(O)c(N=NC(=S)Nc2ccccc2C)c2cc(S(=O)(=O)N3CCOCC3)ccc21	–	13.1µM	–	12.6µM	2.94µM
O=C(CCl)N(CCCNC(=O)C(F)(F)F)c1ccc([N+](=O)[O-])cc1	–	?	–	–	9.28µM
COc1cc2c(cc1OC)[C@@]13CCN4CC5=CCO[C@H](CC(=O)O)[C@@H]([C@H]1N2)[C@H]5C[C@H]43	·	·	·	–	·
Cc1cccc(Nc2ccc(C(=O)N3CCOCC3)cn2)c1	–	?	–	–	–
CCOC(=O)C1=CCN(S(=O)(=O)c2ccccc2F)C1c1cccc(Cl)c1 (configuration not stated)	·	·	–	·	·
CC(=O)Nc1ccc(C(=O)NC2CCSc3ccccc32)cc1 (configuration not stated)	–	–	–	–	–
O=C(NCCNC(=O)c1ccc([N+](=O)[O-])cc1)c1ccncc1	–	?	–	·	–
CNCCCOc1ccc(C(C)(C)c2ccccc2)cc1	–	9.3µM	·	–	·
Fc1ccc(-n2c(-c3ccc4ccccc4n3)n[nH]c2=S)cc1	–	–	–	–	–
C[C@H](CO)N1C[C@H](C)[C@@H](CN(C)C(=O)Nc2ccc3c(c2)OCO3)Oc2c(NC(=O)Nc3ccc(C(F)(F)F)cc3)cccc2C1=O	–	·	–	·	·
CCc1ccccc1NC(=S)N(Cc1cccnc1)Cc1ccco1	–	8.28µM	?	–	?
O=C(c1cccnc1)N1N=C(c2cccs2)CC1c1ccc(F)cc1 (configuration not stated)	–	–	–	·	–
COc1ccc(-c2c(-c3ccc(OCC(=O)NN)cc3O)n[nH]c2C)cc1	–	9.3µM	–	?	?
CCCn1c(CN2CCN(C(=O)c3ccco3)CC2)nc2cc(S(=O)(=O)N(C)C)ccc21	–	9.3µM	–	·	10µM
Nc1ncc(Br)cc1S(=O)(=O)NCCC(=O)N1CCN(c2ccccc2)CC1	–	–	–	–	6.6µM
COCCN1C=C(C(=O)OC)C(c2cc3c(cc2Br)OCO3)C(C(=O)OC)=C1	–	?	–	–	5.9µM
CC(C(=O)N1c2ccccc2CCc2ccccc21)n1nnc(-c2ccc(N(C)C)cc2)n1 (configuration not stated)	–	–	–	–	7.38µM
Cc1cc2c(cc1C)-c1nnnn1C(N1CCCC1)C(=O)N2 (configuration not stated)	·	·	–	·	·
O=C(NCCc1cccs1)C(c1ccccc1)c1ccccc1	–	11.7µM	–	–	–
COc1ccc(-c2noc(CCC(=O)Nc3ccc4c(c3)OCCO4)n2)cc1	–	0.59µM	–	–	–

Screening data as filed in PubChem BioAssay.
